Assay results as given in PubChem BioAssay.

Each compound was assayed against Epidermal growth factor receptor (Homo sapiens) (UniProt P00533) (assay: compounds binding epidermal growth factor receptor – biochemical, small-molecule microarray, 635 nm fluorescence, primary screen (AID 1104;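 note: score merges 667 nm emission intensity with spot signal to noise over triplicate slides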)). Conditions: EGFR binding, higher = more signal.
Epidermal growth factor receptor (Homo sapiens), sequence (P00533 whole entry, looked up): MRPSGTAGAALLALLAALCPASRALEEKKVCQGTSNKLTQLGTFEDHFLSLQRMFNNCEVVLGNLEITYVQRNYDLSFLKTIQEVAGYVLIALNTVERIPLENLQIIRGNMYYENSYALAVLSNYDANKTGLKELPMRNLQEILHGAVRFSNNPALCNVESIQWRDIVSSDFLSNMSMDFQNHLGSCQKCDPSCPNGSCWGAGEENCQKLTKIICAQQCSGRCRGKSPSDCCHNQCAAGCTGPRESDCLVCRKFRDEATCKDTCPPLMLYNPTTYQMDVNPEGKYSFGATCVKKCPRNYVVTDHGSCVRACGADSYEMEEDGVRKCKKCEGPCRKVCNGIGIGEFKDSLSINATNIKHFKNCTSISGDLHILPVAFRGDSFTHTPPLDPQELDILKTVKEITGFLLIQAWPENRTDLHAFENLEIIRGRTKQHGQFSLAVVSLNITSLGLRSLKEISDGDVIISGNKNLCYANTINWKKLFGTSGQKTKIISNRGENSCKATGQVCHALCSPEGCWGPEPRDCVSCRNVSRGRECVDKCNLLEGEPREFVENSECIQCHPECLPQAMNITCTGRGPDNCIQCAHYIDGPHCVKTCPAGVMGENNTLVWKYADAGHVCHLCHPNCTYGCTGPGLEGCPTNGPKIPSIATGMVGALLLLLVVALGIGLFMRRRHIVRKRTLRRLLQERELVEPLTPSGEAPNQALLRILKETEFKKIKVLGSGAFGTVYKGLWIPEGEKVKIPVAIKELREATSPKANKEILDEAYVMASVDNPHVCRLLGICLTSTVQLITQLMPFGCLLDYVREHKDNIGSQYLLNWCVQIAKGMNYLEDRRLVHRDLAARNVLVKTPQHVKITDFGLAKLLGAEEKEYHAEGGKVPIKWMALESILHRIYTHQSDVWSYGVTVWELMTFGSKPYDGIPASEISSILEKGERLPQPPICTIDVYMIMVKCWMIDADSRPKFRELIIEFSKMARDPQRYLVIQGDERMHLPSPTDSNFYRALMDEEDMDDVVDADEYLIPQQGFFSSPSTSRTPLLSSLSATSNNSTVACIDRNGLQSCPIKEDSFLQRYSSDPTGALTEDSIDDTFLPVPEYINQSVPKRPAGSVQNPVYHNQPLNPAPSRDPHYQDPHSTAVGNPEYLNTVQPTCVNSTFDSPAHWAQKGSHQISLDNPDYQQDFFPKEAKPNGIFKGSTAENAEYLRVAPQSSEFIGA

| SMILES | composite z-score |
| --- | --- |
| CC(C)N1C(=O)C[C@@](C(=O)NCCN2CCOCC2)(c2ccc([N+](=O)[O-])cc2)[C@H]1c1ccc(CO)cc1 | -1.12 |
| CN(C)CCCNC(=O)[C@@]1(Cc2ccccc2I)c2ccccc2C(=O)N(C2CCCCC2)[C@H]1c1ccc(CO)cc1 | 0.0863 |
| CC(C)N1C(=O)c2ccccc2[C@@H](C(=O)NCC(F)(F)F)[C@@H]1c1ccc(CO)cc1 | -0.318 |
| CC(C)=C1C(=O)C(c2ccccc2)=C2CN3C(=O)N(CCc4ccccc4)C(=O)[C@]3(C)[C@H]21 | -0.276 |
| COCCCNC(=O)[C@@]1(CCS(=O)(=O)c2ccccc2)COC(c2ccc(OCCCO)cc2)=N1 | -0.318 |
| O=C1C2C=CC(C(O)C3CCCCC3)N(n3cnnc3)C2C(=O)N1Cc1ccccc1 (stereo unspecified) | 0.0887 |

Each compound was assayed against Follistatin-related protein 3 (Homo sapiens) (UniProt O95633) (assay: compounds binding follistatin-related protein 3 – biochemical, small-molecule microarray, 635 nm fluorescence, primary screen (AID 1105;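 note: score merges emission near 667 nm and signal to noise per printed spot across three slides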)). Conditions: FSTL3 binding, higher = more signal.
Follistatin-related protein 3 (Homo sapiens), sequence (O95633 whole entry, looked up): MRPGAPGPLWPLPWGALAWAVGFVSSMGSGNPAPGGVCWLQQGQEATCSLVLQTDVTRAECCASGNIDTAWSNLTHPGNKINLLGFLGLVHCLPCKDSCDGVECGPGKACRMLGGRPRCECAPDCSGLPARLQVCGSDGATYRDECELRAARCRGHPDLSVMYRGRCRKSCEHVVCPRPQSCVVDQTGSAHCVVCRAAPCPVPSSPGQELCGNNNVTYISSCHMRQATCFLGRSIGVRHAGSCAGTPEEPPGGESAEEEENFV

| SMILES | composite z-score |
| --- | --- |
| CC1CC/C=C\[C@H]2OC34C=CCN(CCN5CCOCC5)C(=O)[C@H]3N(CCCO)C(=O)[C@@H]4C2C(=O)O1 (stereo partly specified) | -0.59 |
| COC(=O)C[C@H]1O[C@@]2(C[C@@H]1[Si](C)(C)C)C(=O)N(C)c1ccccc12 | 0.612 |
| O=C1C2C=CC(C(O)c3cccs3)N(Nc3ccc([N+](=O)[O-])cc3)C2C(=O)N1c1ccccc1 (stereo unspecified) | 0.393 |
| Cc1ccc(S[C@]2(C(=O)NCc3ccccc3)CC(=O)N(Cc3ccccc3C(F)(F)F)[C@@H]2c2ccc(CO)cc2)cc1 | -1.28 |
| O=C1[C@H]2C=C(I)[C@H](C[C@@H]2c2ccccc2)[C@@]12CO2 | -0.461 |
| C=CC[C@@]12N=C(c3ccc(OCCCO)cc3)O[C@@H]1c1ccccc1N(CCC)C2=O | 1.15 |
| C=CCC(OC(C)=O)[C@@H]1[C@@H](N(Cc2cccc3ccccc23)C(=O)c2ccc(-c3ccccc3)cc2)c2cc(OCCCO)ccc2N1C(=O)Cc1ccc2ccccc2c1 (stereo partly specified) | 0.228 |
| CCOC(=O)C1=CC[C@@H](c2ccccc2)N(S(=O)(=O)c2ccc(C)cc2)[C@H]1c1ccccc1I | 0.806 |
| O=C1O[C@H](c2ccccc2)[C@H](c2ccccc2)N2[C@H]1[C@@H](C(=O)O)[C@]1(C(=O)Nc3ccc(C#CCCO)cc31)[C@H]2c1ccc(OCCO)cc1 | 0.446 |
| COc1ccc(C(O)C2C=CC3C(=O)NC(=O)C3N2Nc2ccc(Cl)cc2Cl)c2ccccc12 (stereo unspecified) | 0.483 |
| COCCCNC(=O)[C@@]1(CCC(=O)OC(C)(C)C)COC(c2ccc(OCCCO)cc2)=N1 | 0.219 |
| NC(=O)N1C(=O)C2C(C1=O)C1C=C(CCCO)C2C(C2CC2)N1Cc1sc2ccccc2c1Cl (stereo unspecified) | 0.808 |
| C=CCOC(=O)[C@@H]1[C@H]2C(=O)O[C@H](c3ccccc3)[C@H](c3ccccc3)N2[C@H](c2ccc(OCCOC(=O)[C@H]3C[C@H]4C(=O)N[C@@H](CCCCN(C)C)C(=O)N4[C@H]3c3ccc(O)cc3)cc2)[C@@]12C(=O)Nc1ccc(I)cc12 | 1.42 |
| CCCC=C(CCC)[C@@H](NC(=O)c1ccc(C(F)(F)F)cc1)c1ccc(C(F)(F)F)cc1 | 0.468 |
| COc1cc(C(O)C2C=CC3C(=O)N(c4ccccc4)C(=O)C3N2Nc2ccccc2)cc(OC)c1OC (stereo unspecified) | 1.07 |
| CC(=O)OCC1C2CC[C@H]3C(OCc4ccc(F)cc4C(F)(F)F)OC[C@]4(C)[C@H]3C2=C(CN4C(=O)OC(C)(C)C)[C@H](C)C1COC(C)=O (stereo partly specified) | -0.925 |
| COC(=O)[C@@]1(Cc2ccc(F)cc2)[C@H]2c3cc(C(=O)N4CCCC4)n(Cc4cc(F)cc5c4OCOC5)c3C[C@H]2CN1C(=O)c1ccccc1 | 1.3 |
| C[C@@H]1ON(c2ccccc2)[C@H](c2ccccc2)[C@H]1C(=O)O | -0.213 |

| SMILES | composite z-score |
| --- | --- |
| C=CCC(OC(C)=O)[C@@H]1[C@@H](N(Cc2cc3ccccc3o2)C(=O)Cc2ccc(OC)cc2)c2cc(OCCCO)ccc2N1C(=O)c1ccc2ccccc2n1 (stereo partly specified) | 0.367 |
| COC(=O)[C@@]1(Cc2ccc(OC)cc2)[C@H]2c3cc(C(=O)N4CCCC4)n(Cc4c(CO)[nH]cc(C)c4=O)c3C[C@H]2CN1C(=O)c1ccccc1 | 0.158 |
| COc1ccc(NN2C(C(O)c3ccc(I)cc3)C=CC3C(=O)N(C4CCCCC4)C(=O)C32)cc1 (stereo unspecified) | 1.46 |
| O=C1O[C@H](c2ccccc2)[C@H](c2ccccc2)N2[C@H]1[C@@H](C(=O)N1CCN(c3ncccn3)CC1)[C@]1(C(=O)Nc3ccc(C#CCCO)cc31)[C@H]2c1ccc(O)cc1 | 0.0936 |
| CC1CC/C=C\[C@H]2OC34C=CCN(c5ccc(Cl)cc5)C(=O)[C@H]3N(CCCCCCO)C(=O)[C@]4(C)C2C(=O)O1 (stereo partly specified) | -0.931 |
| O=C(NC1CC1)[C@@H]1c2ccccc2C(=O)N(Cc2cc(C(F)(F)F)cc(C(F)(F)F)c2)[C@H]1c1ccc(CO)cc1 | 0.075 |
| COc1ccc([Si](C)(C)[C@@H]2[C@@H](CC(=O)N3Cc4ccccc4C[C@H]3CO)O[C@]3(C(=O)N(Cc4ccc(N5CCOC5=O)cc4)c4ccccc43)[C@H]2C)cc1 | 1.24 |
| CN1C(=O)C2C(C1=O)C1C=C(CCCO)C2C(C2CC2)N1Cc1cccc(OC(F)(F)F)c1 (stereo unspecified) | 0.0703 |
| [N-]=[N+]=Nc1ccccc1[C@@H]1OC(c2ccc(OCCCO)cc2)=N[C@]1(Cc1ccccc1)C(=O)NCCN1CCOCC1 | 0.952 |
| COC(=O)[C@@]1(Cc2ccccc2)N=C(c2ccc(OCCCO)cc2)O[C@H]1c1ccccc1CN=[N+]=[N-] | 0.323 |
| Cc1ccc(N2C(=O)c3ccccc3[C@](C)(C(=O)NCCCN(C)C)[C@@H]2c2ccc(CO)cc2)nc1 | -0.444 |
| CC(C)N1C(=O)C[C@@](C(=O)NCCN2CCOCC2)(c2ccc([N+](=O)[O-])cc2)[C@H]1c1ccc(CO)cc1 | -0.854 |
| CN(C)CCCNC(=O)[C@@]1(Cc2ccccc2I)c2ccccc2C(=O)N(C2CCCCC2)[C@H]1c1ccc(CO)cc1 | 0.383 |
| CC(C)N1C(=O)c2ccccc2[C@@H](C(=O)NCC(F)(F)F)[C@@H]1c1ccc(CO)cc1 | -0.464 |
| CC(C)=C1C(=O)C(c2ccccc2)=C2CN3C(=O)N(CCc4ccccc4)C(=O)[C@]3(C)[C@H]21 | -0.0755 |
| COCCCNC(=O)[C@@]1(CCS(=O)(=O)c2ccccc2)COC(c2ccc(OCCCO)cc2)=N1 | -0.0346 |
| O=C1C2C=CC(C(O)C3CCCCC3)N(n3cnnc3)C2C(=O)N1Cc1ccccc1 (stereo unspecified) | 1.21 |
